Results on 94 compounds are retold here after PubChem BioAssay AID1347418 (Sanford-Burnham Center for Chemical Genomics, 2020).

“And” between values parts separate entries of the source, which are not always exact repeats. Identical values can stand only once. The campaign covered roughly 1,300 compounds. About 750 (58%) were called active. The list shows a part of the results. Where a structure was tested more than once in an assay, its records may differ in their call.

For this experiment, the target named is Sulfhydryl oxidase 1 (Homo sapiens) (UniProt O00391). Briefly: QSOX1 enzyme inhibitors, primary screen, biochemical, ROS-Glo H2O2 luminescence, HTS (AID 1347418). As to conditions: recombinant QSOX1, ROS-Glo H2O2 luminescence, at 12.5 µM, stronger effect = higher value; active = any value above zero unless noted.
Chain of Sulfhydryl oxidase 1 (Homo sapiens) (O00391 whole entry, looked up): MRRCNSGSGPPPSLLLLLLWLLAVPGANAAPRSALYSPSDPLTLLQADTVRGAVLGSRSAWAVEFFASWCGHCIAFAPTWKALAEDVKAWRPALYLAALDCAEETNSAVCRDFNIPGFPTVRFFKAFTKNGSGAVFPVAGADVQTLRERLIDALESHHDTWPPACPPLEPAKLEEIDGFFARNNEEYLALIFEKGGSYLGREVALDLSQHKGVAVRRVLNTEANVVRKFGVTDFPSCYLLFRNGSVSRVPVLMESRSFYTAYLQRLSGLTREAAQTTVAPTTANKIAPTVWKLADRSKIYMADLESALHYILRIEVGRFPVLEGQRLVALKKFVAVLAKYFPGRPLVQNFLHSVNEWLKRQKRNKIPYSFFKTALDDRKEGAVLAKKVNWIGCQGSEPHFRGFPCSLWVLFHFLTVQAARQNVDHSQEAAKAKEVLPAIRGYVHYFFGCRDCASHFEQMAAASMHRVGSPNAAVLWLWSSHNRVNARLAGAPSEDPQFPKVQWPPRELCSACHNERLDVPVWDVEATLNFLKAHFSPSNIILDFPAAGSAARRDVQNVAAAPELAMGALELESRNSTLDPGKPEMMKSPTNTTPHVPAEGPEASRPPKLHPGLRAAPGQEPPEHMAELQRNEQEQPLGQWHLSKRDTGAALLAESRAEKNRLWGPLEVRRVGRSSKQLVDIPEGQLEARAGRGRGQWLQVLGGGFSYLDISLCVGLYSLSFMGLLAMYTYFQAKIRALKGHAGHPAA
The term inhibition denotes the relative decrease from the control value, in per cent. In the case of `CC[C@@H](CO)NC(=O)[C@@H]1C=C2c3cccc4c3c(cn4C)C[C@H]2N(C)C1`, the inhibition is 1.6% [setting not given] (active).

On to `Cc1[nH]c2ccc(O)cc2c1CCN`, for which the inhibition was 16.3% [setting not given] (active).

As to `CCCN1CCC[C@@H]2Cc3[nH]ncc3C[C@H]21`, the inhibition is -2.4% (inactive).

For `CCCN(CCC)[C@@H]1CCc2ccc(O)cc2C1`, the inhibition was 6.3% (active).

For `Cn1c(CCCC(=O)O)nc2cc(N(CCCl)CCCl)ccc21`, the inhibition was 33.3% (active).

With `CCCN(CCC)C1Cc2cc(OC)c(OC)cc2C1`, the inhibition is -0.2% (inactive).

For `Cc1ccc(S(=O)(=O)N[C@@H](CCCCN)C(=O)CCl)cc1`, the inhibition was 2.5% (active).

In the case of `CCNC(=O)[C@H]1O[C@@H](n2cnc3c(N)ncnc32)C(O)[C@H]1O` (some centres undefined), the inhibition is 3.3% (active).

On to `O=C(CCCN1CCC2(CC1)C(=O)NCN2c1ccccc1)c1ccc(F)cc1`, for which the inhibition was -1% [setting not given] (inactive).

As for `COc1ccc2[nH]cc(CCN)c2c1`, the inhibition is -1.9% [setting not given] (inactive).

For `CC(=O)[C@H]1CC[C@H]2[C@@H]3CC[C@H]4C[C@](C)(O)CC[C@]4(C)[C@H]3CC[C@]12C`, the inhibition was 0.1% [setting not given] (active).

Turning to `NCC(CC(=O)O)c1ccc(Cl)cc1` (centres undefined), the inhibition is 1.1% [setting not given] (active).

For `CCCCC/C=C\C/C=C\C/C=C\C/C=C\CCCC(=O)NCC(=O)O`, the inhibition is 2.2% (active).

Regarding `CC(=O)[C@H]1CCC2C3CC[C@H]4C[C@H](O)CC[C@]4(C)C3CC[C@@]21C` (some centres undefined), the inhibition is -2.4% [setting not given] (inactive).

As for `C[C@H](Cc1ccc2c(c1)OC(C(=O)O)(C(=O)O)O2)NC[C@H](O)c1cccc(Cl)c1`, the inhibition is -1.8% (inactive).

`COc1cc(C(O)CN)ccc1O` (centres undefined): the inhibition is 4.4% (active).

For `CC(CCc1ccccc1)NC(C)C(O)c1ccc(O)cc1` (centres undefined), the inhibition was 0.8% (active).

For `CC(C)(C)c1cc(C=C(C#N)C#N)cc(C(C)(C)C)c1O`, the inhibition is 27.7% (active).

Take `c1ccc(C2CC2)c(OCC2=NCCN2)c1`: the inhibition is -2% (inactive).

In the case of `CCCN(CCC)CCc1ccc(O)c(O)c1`, the inhibition was 14.4% (active).

With `NC(Cn1oc(=O)[nH]c1=O)C(=O)O` (centres undefined), the inhibition was 2.7% (active).

Take `NCC1(CC(=O)O)CCCCC1`: the inhibition is -2.9% [setting not given] (inactive).

For `c1ccc(CCCN2CCN(CCOC(c3ccccc3)c3ccccc3)CC2)cc1`, the inhibition is 7% (active).

Consider `CC(C)NC(C)Cc1ccc(I)cc1` (centres undefined), for which the inhibition is 5.2% [setting not given] (active).

Turning to `CC(N)Cc1c[nH]c2ccc(O)cc12` (centres undefined), the inhibition is 20.8% [setting not given] (active).

In the case of `COc1cc(CC(C)N)c(OC)cc1I` (centres undefined), the inhibition was 4.3% [setting not given] (active).

As for `COC(=O)N1CCN(C(=O)Cc2ccc(Cl)c(Cl)c2)C(CN2CCCC2)C1` (centres undefined), the inhibition is -0.5% (inactive).

As to `CCCN1CC[C@@H]2c3cc(O)ccc3CC[C@@H]21`, the inhibition was -5.9% (inactive).

For `CCCN1CCC[C@H](c2cccc(O)c2)C1`, the inhibition is 0.7% (active).

Turning to `O=c1[nH]oc2c1CCNC2`, the inhibition is -7.3% (inactive).

Regarding `Cc1cccc(C)c1NC(=O)CN1CCCC1=O`, the inhibition is 3% [setting not given] (active).

`N=C(N)c1ccc(CS(=O)(=O)F)cc1`: the inhibition was -0.1% (inactive).

For `CCCCCCC(C)(C)c1ccc([C@@H]2C[C@H](O)CC[C@H]2CCCO)c(O)c1`, the inhibition is 5.1% [setting not given] (active).

Take `CN1CCc2cccc(Cl)c2CC1`: the inhibition was -4.5% (inactive).

`NCCc1c[nH]c2ccccc12`: the inhibition was 5.9% [setting not given] (active).

For `O=C(N[C@H]1CN2CCC1CC2)c1ccc(Cl)cc1`, the inhibition is 0.7% (active).

Consider `CN1C[C@H](CNC(=O)OCc2ccccc2)C[C@@H]2c3cccc4c3c(cn4C)C[C@H]21`, for which the inhibition is 10.7% [setting not given] (active).

As for `CC(C)=CCOc1c2occc2cc2ccc(=O)oc12`, the inhibition is 2.6% [setting not given] (active).

Take `CC(=O)NCCc1c[nH]c2ccccc12`: the inhibition is 12.2% [setting not given] (active).

With `Cc1cccc(C)c1NC1=NCCCS1`, the inhibition was 0.2% [setting not given] (active).

In the case of `Cc1c2ccncc2c(C)c2c1[nH]c1ccccc12`, the inhibition is 29% [setting not given] (active).

With `NC(N)=NOCC[C@H](N)C(=O)O`, the inhibition was 4% [setting not given] (active).

With `CCCN(CCC)[C@@H]1CCc2cccc(O)c2C1`, the inhibition is 3.9% (active).

For `Oc1ccc2c3c1O[C@H]1c4[nH]c5c(c4C[C@@]4(O)[C@@H](C2)N(CC2CC2)CC[C@]314)C[C@@]1(O)[C@H]2Cc3ccc(O)c4c3[C@@]1(CCN2CC1CC1)[C@H]5O4`, the inhibition was 0.3% (active).

`NC(N)=NOCCC(N)C(=O)O` (centres undefined): the inhibition was -1% (inactive).

As for `Clc1cnc(Oc2ccc(Oc3ncc(Cl)cc3Cl)cc2)c(Cl)c1`, the inhibition is -1.5% [setting not given] (inactive).

Take `NC(=O)CI`: the inhibition was -1.4% (inactive).

For `C#CCN[C@H](C)Cc1ccccc1`, the inhibition was 4.3% [setting not given] (active).

`C[C@@H]1O[C@@H](O[C@H]2C[C@@H](O)[C@]3(CO)[C@@H]4C(CC[C@]3(O)C2)[C@@]2(O)CC[C@H](C3COC(=O)C3)[C@@]2(C)C[C@H]4O)[C@H](O)[C@H](O)[C@H]1O` (some centres undefined): the inhibition is -6.9% (inactive).

On to `C[C@@H](N)Cc1cnc[nH]1`, for which the inhibition was 11.8% (active).

In the case of `COC(=O)[C@@H](N)CCCN=C(N)N[N+](=O)[O-]`, the inhibition is 2.4% (active).

On to `Cc1c(C(=O)c2cccc3ccccc23)c2cccc3c2n1[C@H](CN1CCOCC1)CO3`, for which the inhibition was 7.5% [setting not given] (active).

In the case of `Cn1cnc(CCN)c1`, the inhibition was -4.6% (inactive).

For the compound `O=C(Cc1ccc(Cl)c(Cl)c1)N1CCCCC1CN1CCCC1` (centres undefined), the inhibition was -1.7% (inactive).

Regarding `C[C@H]1C2Cc3ccc(O)cc3C1(C)CCN2CC1CC1` (some centres undefined), the inhibition was 4.5% [setting not given] (active).

Regarding `CCCN1CCO[C@@H]2c3cc(O)ccc3OC[C@H]21`, the inhibition is 4.3% (active).

In the case of `CC(C)Oc1cccnc1N(C)C1CCN(Cc2ccccc2)CC1`, the inhibition was 8.9% (active).

Consider `CC(=O)OCC1=C(C(=O)O)N2C(=O)[C@@H](NC(=O)CCC[C@@H](N)C(=O)O)[C@H]2SC1`, for which the inhibition is -4.2% (inactive).

As to `NNC(=O)c1ccc(O)cc1`, the inhibition is -1% (inactive).

As for `CC(=O)NBr`, the inhibition was -4.9% (inactive).

For the compound `CCC1(c2ccc(N)cc2)CCC(=O)NC1=O` (centres undefined), the inhibition was -0.8% [setting not given] (inactive).

As for `Cc1ncsc1CCCl`, the inhibition is 4.8% (active).

`Clc1cc(I)cc(Cl)c1NC1=NCCN1`: the inhibition is -4.1% (inactive).

As to `NN=C(N)N`, the inhibition is 6.4% (active) and -1.5% (inactive).

Regarding `Oc1ccc2c3c1O[C@H]1c4oc5ccccc5c4C[C@@]4(O)C(C2)N(CC2CC2)CCC314` (some centres undefined), the inhibition is 1.7% [setting not given] (active).

Regarding `CC(O)(CS(=O)(=O)c1ccc(F)cc1)C(=O)Nc1ccc(C#N)c(C(F)(F)F)c1` (centres undefined), the inhibition was -1.2% [setting not given] (inactive).

Regarding `C[C@]12CCC3C(CC[C@H]4C[C@H](O)CC[C@]34C)C1CC[C@@H]2C(=O)CO` (some centres undefined), the inhibition is -1.5% (inactive).

On to `Cc1cc([C@@H]2CCCN2C)on1`, for which the inhibition is 4.2% (active).

As for `CCCN1CCc2cc(O)cc3c2[C@H]1Cc1ccc(O)c(O)c1-3`, the inhibition was 29.9% (active).

Turning to `NC(=NCCC[C@H](N)C(=O)O)N[N+](=O)[O-]`, the inhibition is -2.6% (inactive).

As to `CCCCc1ccc(C(=O)O)nc1`, the inhibition was -1.9% (inactive).

On to `O=C(O)Cc1cnc[nH]1`, for which the inhibition was 4.8% (active).

As to `C=CCN1CC[C@]23CCCCC2[C@H]1Cc1ccc(O)cc13` (some centres undefined), the inhibition was 4.2% [setting not given] (active).

Take `CNCC(O)c1ccc(O)cc1` (centres undefined): the inhibition was 2.1% [setting not given] (active).

For `COc1ccc(C(=O)N2CCCC2=O)cc1`, the inhibition is -3% [setting not given] (inactive).

`CC(Cc1ccc(O)cc1)NCC(O)c1cc(O)cc(O)c1` (centres undefined): the inhibition was 7.9% [setting not given] (active).

Regarding `CC(N)[C@H](O)c1ccc(O)c(O)c1` (some centres undefined), the inhibition was 10.4% [setting not given] (active).

In the case of `CCCN(CCC)[C@H]1CCc2c(F)ccc(O)c2C1`, the inhibition is -4.8% (inactive).

In the case of `O=C1/C(=C/c2ccccc2)C[C@@]2(O)[C@H]3Cc4ccc(O)c5c4[C@@]2(CCN3CC2CC2)[C@H]1O5`, the inhibition was -0.8% [setting not given] (inactive).

For `O=C(O)CC[N+](=O)[O-]`, the inhibition is -3.4% [setting not given] (inactive).

On to `CN(N=O)c1ccc(O)c(O)c1`, for which the inhibition is 5.2% (active).

Turning to `C/C=C(/C)C(=O)O[C@H]1C(C)=C2[C@H]([C@@H]1OC(=O)CCCCCCC)[C@@](C)(OC(C)=O)C[C@H](OC(=O)CCC)[C@@]1(O)[C@H]2OC(=O)[C@@]1(C)O`, the inhibition is -0.7% (inactive).

For `CN1C2CCC1CC(OC(c1ccccc1)c1ccccc1N)C2` (centres undefined), the inhibition was 1.1% (active).

On to `CC[C@@]1(O)C(=O)OCc2c1cc1n(c2=O)Cc2cc3ccccc3nc2-1`, for which the inhibition was 6.2% [setting not given] (active).

In the case of `C[C@H](N)Cc1cccc(C(F)(F)F)c1`, the inhibition was 1.6% [setting not given] (active).

For `CC12NC(Cc3ccccc31)c1ccccc12` (centres undefined), the inhibition is 1.2% [setting not given] (active).

Take `COC[C@H]1OC(=O)c2coc3c2[C@@]1(C)C1=C(C3=O)C2CCC(=O)[C@@]2(C)C[C@H]1OC(C)=O` (some centres undefined): the inhibition is 6% (active).

For `O=[N+]([O-])c1ccc2nc(N3CCNCC3)ccc2c1`, the inhibition was 0.9% (active).

Consider `CN(N=O)c1cc(O)ccc1O`, for which the inhibition is 4.1% (active).

Turning to `COc1ccc2c(c1)[C@@]13CCCC[C@H]1[C@@H](C2)NCC3`, the inhibition was 1.4% [setting not given] (active).

As to `CC1(C(=O)O)C2CCC(O2)C1(C)C(=O)O` (centres undefined), the inhibition was -3.3% (inactive).

For the compound `CC1=NN=C(c2ccc(N)cc2)c2cc3c(cc2C1)OCO3`, the inhibition was 10.6% (active).

With `O=C(O)c1cc[c]([Hg][Cl])cc1`, the inhibition was -7.7% (inactive).

Consider `CCCN1CCc2cccc3c2[C@H]1Cc1ccc(O)c(O)c1-3`, for which the inhibition is 25.2% (active).
